According to the supplement of paper PMC4466140:

Columns and labels:
Experiment in all cases: SPOT peptide array binding signal intensity (averaged, normalized) (arbitrary units (background-subtracted, floor 0; scale differs between SH3 domains)); higher = stronger binding of the SH3 domain to the peptide
AgAbp1 = biological target: AgAbp1
Procedure, shortened: (§1)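 The binding signal is the normalized, background-subtracted spot intensity averaged over replicates; its arbitrary units differ between domains. It was obtained by incubating 10 μg/ml GST-fused SH3 domains from four yeast species overnight at 4°C in TBS-based blocking buffer on cellulose membranes with synthetic 15-mer peptides, cysteines replaced by serines, then detecting with anti-GST antibody, HRP anti-mouse secondary and luminol.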

AgBbc1 = biological target: AgBbc1
Procedure, shortened: as §1

AgBem1-D1 = biological target: AgBem1-D1
Procedure, shortened: as §1

AgBzz1-D1 = biological target: AgBzz1-D1
Procedure, shortened: as §1

AgBzz1-D2 = biological target: AgBzz1-D2
Procedure, shortened: as §1

AgCyk3 = biological target: AgCyk3
Procedure, shortened: as §1

AgFus1 = biological target: AgFus1
Procedure, shortened: as §1

AgHof1 = biological target: AgHof1
Procedure, shortened: as §1

AgHse1 = biological target: AgHse1
Procedure, shortened: as §1

AgLsb1 = biological target: AgLsb1
Procedure, shortened: as §1

AgLsb4 = biological target: AgLsb4
Procedure, shortened: as §1

AgMyo5 = biological target: AgMyo5
Procedure, shortened: as §1

AgNbp2 = biological target: AgNbp2
Procedure, shortened: as §1

AgRvs167 = biological target: AgRvs167
Procedure, shortened: as §1

AgSho1 = biological target: AgSho1
Procedure, shortened: as §1

AgSla1-D1-D2 = biological target: AgSla1-D1-D2
Procedure, shortened: as §1

AgSla1-D3 = biological target: AgSla1-D3
Procedure, shortened: as §1

CaAbp1-D1 = biological target: CaAbp1-D1
Procedure, shortened: as §1

CaAbp1-D2 = biological target: CaAbp1-D2
Procedure, shortened: as §1

CaBbc1 = biological target: CaBbc1
Procedure, shortened: as §1

CaBem1-D1 = biological target: CaBem1-D1
Procedure, shortened: as §1

CaBzz1-D1 = biological target: CaBzz1-D1
Procedure, shortened: as §1

CaBzz1-D2 = biological target: CaBzz1-D2
Procedure, shortened: as §1

CaCyk3 = biological target: CaCyk3
Procedure, shortened: as §1

CaFus1 = biological target: CaFus1
Procedure, shortened: as §1

CaHof1 = biological target: CaHof1
Procedure, shortened: as §1

CaHse1 = biological target: CaHse1
Procedure, shortened: as §1

CaLsb1 = biological target: CaLsb1
Procedure, shortened: as §1

CaLsb4 = biological target: CaLsb4
Procedure, shortened: as §1

CaMyo5 = biological target: CaMyo5
Procedure, shortened: as §1

CaNbp2 = biological target: CaNbp2
Procedure, shortened: as §1

CaRvs167 = biological target: CaRvs167
Procedure, shortened: as §1

CaRvs167-3 = biological target: CaRvs167-3
Procedure, shortened: as §1

CaSho1 = biological target: CaSho1
Procedure, shortened: as §1

CaSla1-D1-D2 = biological target: CaSla1-D1-D2
Procedure, shortened: as §1

CaSla1-D3 = biological target: CaSla1-D3
Procedure, shortened: as §1

ScAbp1 = biological target: ScAbp1
Procedure, shortened: as §1

ScBbc1 = biological target: ScBbc1
Procedure, shortened: as §1

ScBem1-D1 = biological target: ScBem1-D1
Procedure, shortened: as §1

ScBzz1-D1 = biological target: ScBzz1-D1
Procedure, shortened: as §1

ScBzz1-D2 = biological target: ScBzz1-D2
Procedure, shortened: as §1

ScCyk3 = biological target: ScCyk3
Procedure, shortened: as §1

ScFus1 = biological target: ScFus1
Procedure, shortened: as §1

ScHof1 = biological target: ScHof1
Procedure, shortened: as §1

ScHse1 = biological target: ScHse1
Procedure, shortened: as §1

ScLsb1 = biological target: ScLsb1
Procedure, shortened: as §1

ScLsb2 = biological target: ScLsb2
Procedure, shortened: as §1

ScLsb3 = biological target: ScLsb3
Procedure, shortened: as §1

ScLsb4 = biological target: ScLsb4
Procedure, shortened: as §1

ScMyo3 = biological target: ScMyo3
Procedure, shortened: as §1

ScMyo5 = biological target: ScMyo5
Procedure, shortened: as §1

ScNbp2 = biological target: ScNbp2
Procedure, shortened: as §1

ScPex13 = biological target: ScPex13
Procedure, shortened: as §1

ScRvs167 = biological target: ScRvs167
Procedure, shortened: as §1

ScSho1 = biological target: ScSho1
Procedure, shortened: as §1

ScSla1-D1-D2 = biological target: ScSla1-D1-D2
Procedure, shortened: as §1

ScSla1-D3 = biological target: ScSla1-D3
Procedure, shortened: as §1

SpAbp1-D1 = biological target: SpAbp1-D1
Procedure, shortened: as §1

SpBbc1 = biological target: SpBbc1
Procedure, shortened: as §1

SpBzz1-D1 = biological target: SpBzz1-D1
Procedure, shortened: as §1

SpBzz1-D2 = biological target: SpBzz1-D2
Procedure, shortened: as §1

SpCyk3 = biological target: SpCyk3
Procedure, shortened: as §1

SpHof1 = biological target: SpHof1
Procedure, shortened: as §1

SpHof1-2 = biological target: SpHof1-2
Procedure, shortened: as §1

SpHof1-3 = biological target: SpHof1-3
Procedure, shortened: as §1

SpHse1 = biological target: SpHse1
Procedure, shortened: as §1

SpLsb1 = biological target: SpLsb1
Procedure, shortened: as §1

SpLsb4 = biological target: SpLsb4
Procedure, shortened: as §1

SpMyo1 = biological target: SpMyo1
Procedure, shortened: as §1

SpNbp2 = biological target: SpNbp2
Procedure, shortened: as §1

SpPex13 = biological target: SpPex13
Procedure, shortened: as §1

SpRvs167 = biological target: SpRvs167
Procedure, shortened: as §1

SpSla1-D1-D2 = biological target: SpSla1-D1-D2
Procedure, shortened: as §1

SpSla1-D3 = biological target: SpSla1-D3
Procedure, shortened: as §1

Measured: SPOT peptide array binding signal intensity

DTIDNVKSKIQDKEG
2: CaRvs167
21: CaBzz1-D1
7.75: SpHof1-3
2.5: CaRvs167-3
4: AgHse1
0.5: AgRvs167
12: ScBzz1-D1
≤ 0: AgAbp1 | AgBbc1 | AgBem1-D1 | AgBzz1-D1 | AgBzz1-D2 | AgCyk3 | AgFus1 | AgHof1 | AgLsb1 | AgLsb4 | AgMyo5 | AgNbp2 | AgSho1 | AgSla1-D1-D2 | AgSla1-D3 | CaAbp1-D1 | CaAbp1-D2 | CaBbc1 | CaBem1-D1 | CaBzz1-D2 | CaCyk3 | CaFus1 | CaHof1 | CaHse1 | CaLsb1 | CaLsb4 | CaMyo5 | CaNbp2 | CaSho1 | CaSla1-D1-D2 | CaSla1-D3 | ScAbp1 | ScBbc1 | ScBem1-D1 | ScBzz1-D2 | ScCyk3 | ScFus1 | ScHof1 | ScHse1 | ScLsb1 | ScLsb2 | ScLsb3 | ScLsb4 | ScMyo3 | ScNbp2 | ScPex13 | ScRvs167 | ScSho1 | ScSla1-D1-D2 | ScSla1-D3 | SpAbp1-D1 | SpBbc1 | SpBzz1-D1 | SpBzz1-D2 | SpCyk3 | SpHof1 | SpHof1-2 | SpHse1 | SpLsb1 | SpLsb4 | SpMyo1 | SpNbp2 | SpPex13 | SpRvs167 | SpSla1-D1-D2 | SpSla1-D3
1: ScMyo5
